Data published in ChEMBL document CHEMBL4513149, “CO-ADD screening of MMV (CH) - MMV compounds” (2021).
Measured potencies and affinities stand elsewhere.

Tests used:
Staphylococcus aureus = conditions: Concentration 20 uM; ASSAY_TEST Inhibition of Bacterial Growth; detection method Absorption (OD600); MEDIA CAMHB; plate type 384well; NBS; CORNING #3640; time 18 hr
Escherichia coli = conditions: Concentration 20 uM; ASSAY_TEST Inhibition of Bacterial Growth; detection method Absorption (OD600); MEDIA CAMHB; plate type 384well; NBS; CORNING #3640; time 18 hr

Row | SMILES | Inhibition (Staphylococcus aureus) [%] | Inhibition (Escherichia coli) [%]
1 | N#Cc1nc(-c2ccccc2)oc1S(=O)(=O)c1ccc(Cl)cc1 | 8.62 | 6.48
2 | Nc1ncc(Br)cc1-c1nc2cc(Cl)cnc2[nH]1 | 26.53 | 12.85
3 | Cc1noc(C)c1COc1cccc(C(=O)N=c2[nH]cccc2C)c1 | 21.93 | 6.93
4 | Cc1ccc2cc(C3NC(=O)c4ccccc4N3)c(Cl)nc2c1 (centres undefined) | 11.87 | 10.17
5 | Nc1ncc(-c2ccc(C(F)(F)F)nc2)cc1-c1ccc(C(F)(F)F)nc1 | 3.63 | 7.53
6 | COc1ccccc1C(C)NCC(=O)Nc1cc(C(F)(F)F)ccc1Cl (centres undefined) | 10.99 | 8.42
7 | CC(C)(C)n1nc(-c2ccccc2)c2c(N)ncnc21 | 6.95 | -3.37
8 | Clc1cccc(CO[C@H]2CCc3ccccc3[C@@H]2n2ccnn2)c1 | -0.96 | 7.53
9 | CC(C)(C)c1ccc(N[C@@H]2CCCC[C@H]2NC(=O)c2ccco2)cc1 | 7.06 | 10.16
10 | CCOc1ccccc1C(=O)Nc1cccc(-c2nc3ncccn3c2C)c1 | 2.54 | 10.22
11 | COc1cc(NC(=O)Cc2nn(C)c(=O)c3ccccc23)ccc1Cl | 23.8 | 11.61
12 | Cc1nc(-c2ccccn2)nc(NCCc2ccc(S(C)(=O)=O)cc2)c1Cl | 4.78 | -2.55
13 | O=C(Nc1cccc(-c2ccc(NCCCN3CCCC3)nc2)c1)c1ccccc1 | 10.81 | 7.66
14 | CCCCOC(=O)Nc1cc2nc(C3CCCCC3)[nH]c2cc1N1CCCC1 | 9.54 | -0.47
15 | Cc1cc(NCC(C)C)c2[nH]nc(-c3ccccc3)c2n1 | 14.44 | 8.23
16 | O=C(C(Cc1c[nH]c2ccccc12)NS(=O)(=O)c1ccc(Cl)cc1)N1CCCCC1 (centres undefined) | 2.32 | 4.17
17 | O=C(Nc1cnc2ccccc2c1)c1cccc(-n2cnnn2)c1 | 5.61 | -2.29
18 | CCCn1nnc(NC(=O)COc2ccc(C3CCCCC3)cc2)n1 | 2.73 | -2.31
19 | Nc1ncnc2[nH]nc(Cc3cccc4ccccc34)c12 | 12.91 | 7.05
20 | O=C(OCc1ccccc1)N1CCC(c2cc(-c3ccncc3)c(-c3ccc(F)cc3)[nH]2)CC1 | 3.21 | 4.05
21 | CC1CCCN(C(=O)C(C)Nc2cc(Cl)ccc2N2CCOCC2)C1 (centres undefined) | 20.88 | 9.44
22 | c1ccc2c(c1)CN(CC1CC1)CC1(CCN(Cc3c[nH]c4cnccc34)CC1)O2 | 14.8 | 1.67
23 | COc1cc(-c2cc(-c3ccc(S(C)(=O)=O)cc3)cnc2N)ccc1O | 12.87 | 6.84
24 | c1coc(CNc2nc(N3CCCCC3)nc3ccccc23)c1 | 13.52 | 5.17
25 | Cl.c1ccc(C[C@@H]2CN(c3nccc(Oc4ccc(-n5ccnc5)cc4)n3)CCN2)cc1 | 21.29 | 8.76
26 | Brc1c(-c2ccc3c(c2)OCO3)nc2ncccn12 | 14.85 | 5.08

Row | SMILES | Inhibition (Staphylococcus aureus) [%] | Inhibition (Escherichia coli) [%]
27 | FC(F)(F)c1ccc(N(c2cccnc2)C2CCN(c3ccc(C(F)(F)F)cn3)CC2)cc1 | 14.25 | 5.86
28 | COc1cccc(CC(=O)N2CCC(n3c(C)nc4ccc(F)cc43)CC2)c1 | 21.64 | 9.91
29 | CS(=O)(=O)c1ccc(C(=O)N(CC2CCCO2)c2nc3ccccc3s2)cc1[N+](=O)[O-] (centres undefined) | 17.15 | 7.54
30 | NCCC(O)C(=O)N[C@@H]1C[C@H](N)[C@@H](OC2O[C@H](CN)[C@@H](O)[C@H](O)[C@H]2O)[C@H](O)C1OC1O[C@H](CO)[C@@H](O)[C@H](N)[C@H]1O.O=S(=O)(O)O.O=S(=O)(O)O (some centres undefined) | 14.32 | 11.24
31 | CN1CCC(NCc2cccc(-c3ccc(S(=O)(=O)NCc4ccccc4)cc3)c2)CC1 | 14.84 | 4.63
32 | O=C1COCc2ccc(Br)cc2N1Cc1ccc(C(F)(F)F)cc1 | 12.84 | 10.17
33 | CC(C)C(Oc1cccc2ccccc12)C(=O)O (centres undefined) | 10.48 | -2.25
34 | CCC(Sc1nc2ccccc2o1)C(=O)Nc1nnc(C)s1 (centres undefined) | -13.91 | -8.34
35 | O=C(Nc1cccc(Cl)c1)c1cnc(N2CCN(c3ccncc3)CC2)c(Cl)c1 | 19.29 | 6.8
36 | Cc1cc(NC(=O)c2ccc(S(=O)(=O)N(Cc3ccccc3)C(C)C)cc2)no1 | 10.98 | 6.09
37 | Nc1ncnc2c1c(-c1cnc3ccccc3c1)nn2CC1CCNCC1 | 3.94 | -4.76
38 | Cc1ccc(NC(=O)CC2COc3ccccc3O2)cc1Cl (centres undefined) | 15.28 | 6.03
39 | O=C(NCCN1CCCC1)c1cc(NCCCCN2CCC(F)(F)CC2)nc2ccc(Cl)cc12 | 22.5 | 8.02
40 | Clc1ccc(Cl)c(CO[C@H]2CCCC[C@@H]2n2ccnc2)c1 | 22.53 | 7.4
41 | O=C1N(Cc2cc3ccccc3s2)CC2CN(Cc3ccccc3)CCN12 (centres undefined) | 3.35 | -5.97
42 | CCn1ncc2c(NC3CCOCC3)c(CNC(=O)c3ccnn3C)c(C)nc21 | 5.59 | 3.03
43 | COc1ccc(Oc2ccc([C@@H](C)N(C)c3ncc4c(N)nc(N)nc4n3)cc2)cc1 | 53.21 | 13.92
44 | COC(=O)C1=C(C)NC(C)=C(C(=O)OC(C)C)C1c1cccc2nonc12 (centres undefined) [ISRADIPINE] | 3.78 | -1.04
45 | COc1cccc2c(C)nc(N=C(N)N)nc12.O=C(O)C(F)(F)F.O=C(O)C(F)(F)F | 15.44 | 7.95
46 | CC(=O)N1CCc2cc3nc(C)cc(C)c3cc21 | 14.4 | 5.79
47 | c1ccc(Oc2ccc(-c3cc(C4CCOCC4)[nH]n3)cc2)cc1 | 24.63 | 11.25
48 | COc1ccc(C(=N)N)cc1-c1cn(-c2ccc(C(=N)N)cc2)nn1.Cl.Cl | 4.09 | 2.37
49 | O=S(=O)(c1ccc(Cl)cc1)N1CCN(C(=S)NCc2ccco2)CC1 | 6.19 | -1.38
50 | Nc1nc(N)c2c3c(sc2n1)CN(Cc1ccccc1)CC3 | 15.72 | 6.81
51 | Cc1ccc(-c2cc(C(=O)Nc3cccnc3)c3cc(Br)ccc3n2)cc1 | 16.17 | 9.4
52 | COc1nc2ccc(Br)cc2cc1[C@@H](c1ccccc1)[C@@](O)(CCN(C)C)c1cccc2ccccc12.O=C(O)C(F)(F)F | 17.15 | 2.08

Row | SMILES | Inhibition (Staphylococcus aureus) [%] | Inhibition (Escherichia coli) [%]
53 | COc1ccc(N(CCc2cccc(C)n2)C(=O)C2CCCCC2)cc1 | 4 | 3.67
54 | CC[C@H](CO)NCCN[C@H](CC)CO.Cl.Cl | 13.87 | -1.24
55 | CN1CCN(c2cc(-c3ccc(F)cc3)nc(-c3ccncc3)n2)CC1 | 17.93 | -5.05
56 | CCc1ccc(C(NCc2nc(N)nc(N(C)C)n2)C(C)C)cc1 (centres undefined) | 6.21 | 7.08
57 | Clc1ccc(CN2CCN(C3=NCCN3)CC2)cc1Cl | 14.27 | 4.2
58 | CCCc1ccc(S(=O)(=O)Nc2ccc(CN3CCN(CC4CC4)CC3)cc2)cc1 | 18.92 | 6.87
59 | Nc1ncc(-c2cn[nH]c2)cc1-c1nc2cc(Cl)cnc2[nH]1 | -0.61 | 5.12
60 | CC1CS(=O)(=O)CCN1/N=C/c1ccc([N+](=O)[O-])o1 (centres undefined) [NIFURTIMOX] | 33.42 | 6
61 | CNc1snc(C)c1C(=O)NCCOc1ccc(OC)cc1 | 18.31 | 5.8
62 | Cc1ccc2[nH]c(C3CCCNC3)c(-c3ccncc3)c2c1.Cl.Cl (centres undefined) | 42.59 | 2.54
63 | CC1=NN(c2nc3ccccc3s2)C(=O)C1Cc1cccc2ccccc12 (centres undefined) | 69.16 | 0.69
64 | COc1ccccc1CNC(=O)c1cc(C2CC2)nc2c1cnn2C(C)C | 13.79 | -2.58
65 | CN(C)CCNC(=O)N1CCCN(c2ncnc3cc(-c4ccccc4)sc23)CC1 | 13.78 | 3.44
66 | CS(=O)(=O)Cc1nc2ccccc2oc1=O | 30.23 | 5.17
67 | Cc1ccc(NC(=O)c2nc[nH]c2C(=O)Nc2nc3ccccc3[nH]2)c(C)c1 | 23.22 | 12.12
68 | O=C(NCCc1c[nH]c2ccccc12)c1cc2ccccc2oc1=O | 13.99 | 9.41
69 | CNc1nnc(Sc2cnn(-c3ccccc3)c(=O)c2Cl)s1 | 17.43 | -7.26
70 | Cc1ccc2nc(C)c(-c3ccn(Cc4ccccc4)n3)n2c1 | 13.47 | 10.25
71 | Nc1cccnc1Nc1ccc(Cl)cc1 | 2.93 | -1.63
72 | Cc1c[nH]c(CCNC(=O)c2cc(-c3ccc(Cl)cc3)cs2)n1 | 25.33 | 10.78
73 | COc1cc(C(F)(F)F)nc2ccc(C)c(N)c12 | 15.64 | 5.11
74 | Cc1cc2nc(NC(=O)C(C)(C)C)nc(Cl)c2n1Cc1ccc(Cl)cc1 | 7.77 | 0.73
75 | CCOc1ccc2cc(-c3nn(CC4CCN(C)CC4)c4ncnc(N)c34)ccc2c1.Cl | 18.54 | 8.02
76 | CN1CCN(c2nccc3nc(-c4ccc(F)c(F)c4)[nH]c23)CC1 | 17.33 | 8.63
77 | CCN(CC)CCCN1CCN(C(=O)c2cccc(-c3noc(C(F)(F)F)n3)c2)CC1 | -0.71 | -1.62
